Source: PubChem BioAssay AID1159580 (chemical genetic matrix, 2015)
Values joined by “and” are separate entries in the source; they are usually repeats but may differ in a detail not shown here. Identical values can stand only once. About 2,000 (36%) of roughly 5,500 compounds were called active. Inconclusive results (about 18%) are left out. Rule as the data show it: active = normalized growth mostly below about 0.91 (no sharp cut-off); inconclusive = no clear call, values can overlap the other calls; inactive = mostly above about 0.92. The list shows a part of the results.

Experiment: chemical genetic growth profiling, strain panel (AID 1159580);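 also: tested at 20 µM; growth read once vehicle control cultures reached saturation at 30 °C; 1 = growth at the plate median or of vehicle wells; lower values mean less growth of the strain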
Details: S. cerevisiae deletion strains, growth OD

Measured: normalized growth

CC(=O)Oc1ccc(C(c2ccc(OC(C)=O)cc2)c2ccccn2)cc1
inactive: locus YAL021C, strain ccr4, hits give low values 1.02 | locus YAL026C, strain drs2, hits give low values 1.02 | locus YAL030W, strain snc1, hits give low values 1.01 | locus YBL061C, strain skt5, hits give low values 1.01 | locus YBR009C, strain hhf1, hits give low values 1.04 | locus YBR021W, strain FUR4, hits give low values 0.998 | locus YBR023C, strain chs3, hits give low values 1.02 | locus YBR171W, strain sec66, hits give low values 1.02 | locus YBR229C, strain ROT2, hits give low values 0.969 | locus YBR231C, strain swc5, hits give low values 0.997 | locus YBR279W, strain paf1, hits give low values 1.01 | locus YCL011C, strain gbp2, hits give low values 1.02 | locus YCL016C, strain dcc1, hits give low values 1.02 | locus YCL029C, strain bik1, hits give low values 0.988 | locus YCL069W, strain vba3, hits give low values 1.01 | locus YCR088W, strain abp1, hits give low values 1.02 | locus YDL005C, strain med2, hits give low values 1.01 | locus YDL035C, strain GPR1, hits give low values 1.03 | locus YDL040C, strain nat1, hits give low values 1.01 | locus YDL074C, strain BRE1, hits give low values 0.995 | locus YDL101C, strain DUN1, hits give low values 0.974 | locus YDL185W, strain tfp1, hits give low values 0.993 | locus YDL192W, strain arf1, hits give low values 0.984 | locus YDR001C, strain nth1, hits give low values 1.02 | locus YDR069C, strain doa4, hits give low values 1.01 | locus YDR101C, strain arx1, hits give low values 0.996 | locus YDR137W, strain rgp1, hits give low values 1.02 | locus YDR150W, strain NUM1, hits give low values 0.99 | locus YDR159W, strain sac3, hits give low values 0.993 | locus YDR162C, strain NBP2, hits give low values 1.03 | locus YDR195W, strain ref2 0.985 | locus YDR297W, strain sur2, hits give low values 1.02 | locus YDR318W, strain mcm21, hits give low values 0.994 | locus YDR334W, strain swr1, hits give low values 1.02 | locus YDR335W, strain msn5, hits give low values 1.02 | locus YDR388W, hits give low values 0.987 | locus YDR392W, strain spt3, hits give low values 1.03 | locus YDR502C, strain sam2, hits give low values 0.999 | locus YEL003W, strain gim4, hits give low values 1.02 | locus YEL037C, strain rad23, hits give low values 1.02 | locus YEL061C, strain CIN8 (second series), hits give low values 1.01 | locus YEL061C, strain CIN8, hits give low values 0.99 | locus YER015W, strain faa2, hits give low values 1.01 | locus YER016W, strain bim1, hits give low values 1.03 | locus YER110C, hits give low values 0.977 | locus YER111C, strain swi4, hits give low values 1.01 | locus YER155C, strain BEM2 (second series), hits give low values 1.03 | locus YER155C, strain BEM2, hits give low values 0.983 | locus YER167W, strain BCK2, hits give low values 1 | locus YFR010W, strain ubp6, hits give low values 0.996 | locus YGL078C, strain dbp3, hits give low values 0.991 | locus YGL086W, strain mad1, hits give low values 0.982 | locus YGL167C, strain pmr1, hits give low values 1.03 | locus YGL173C, strain kem1, hits give low values 1.02 | locus YGL227W, strain vid30, hits give low values 1.01 | locus YGL240W, strain doc1, hits give low values 1 | locus YGL248W, strain PDE1, hits give low values 0.966 | locus YGL253W, strain hxk2, hits give low values 1.03 | locus YGR135W, strain pre9, hits give low values 0.996 | locus YGR229C, strain SMI1, hits give low values 1.01 | locus YGR252W, strain gcn5, hits give low values 0.961 | locus YHR013C, strain ard1, hits give low values 1.06 | locus YHR027C, strain rpn1, hits give low values 1.02 | locus YHR030C, strain SLT2, hits give low values 0.99 and 1.02 | locus YHR079C, strain IRE1 (second series), hits give low values 0.993 | locus YHR079C, strain IRE1, hits give low values 0.983 | locus YHR094C, strain hxt1, hits give low values 0.989 | locus YHR129C, strain ARP1, hits give low values 0.989 | locus YHR142W, strain chs7, hits give low values 1.01 | locus YHR200W, strain rpn10, hits give low values 0.984 | locus YIL066C, strain RNR3, hits give low values 1.02 | locus YIL073C, strain SPO22, hits give low values 1.01 | locus YIL125W, strain kgd1, hits give low values 0.985 | locus YIR030C, strain dcg1, hits give low values 0.999 | locus YJL092W, strain hpr5, hits give low values 1.01 | locus YJL095W, strain BCK1 (second series), hits give low values 1.03 | locus YJL095W, strain BCK1, hits give low values 0.975 and 1 | locus YJL115W, strain asf1, hits give low values 1.01 | locus YJL129C, strain trk1, hits give low values 1.03 | locus YJL134W, strain LCB3, hits give low values 0.987 | locus YJL154C, strain vps35, hits give low values 1.01 | locus YJL164C, strain tpk1, hits give low values 1.02 | locus YJL166W, strain qcr8, hits give low values 1 | locus YJL168C, strain set2, hits give low values 0.985 | locus YJL187C, strain SWE1 (second series), hits give low values 0.967 | locus YJR043C, strain POL32, hits give low values 1.02 | locus YJR066W, strain TOR1, hits give low values 0.976
